# Assay outcomes (PubChem)
# KCNH2 3.1 inh: blocks the human KCNH2 3.1 channel isoform; U2OS KCNH2 3.1, thallium flux FluxOr; hits give low values; activity change, % (tested at about 1.8 µM); 0.95% of 340,000 active; AID 720553;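 active means maximum activity change below -70%; inconclusive means maximum activity change from -70% to -50%; inactive means maximum activity change above -50%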;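 further: thallium influx rate constant from kinetic fluorescence after stimulation buffer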
#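 Kinetic fluorescence (2 min after stimulation buffer) measures Tl+ influx through KCNH2 3.1 expressed by viral transduction in U2OS cells; the rate constant is normalized against DMSO controls serving as positive and negative references.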
# hERG WT inh: blocks the wildtype human KCNH2 potassium channel. Q12809. U2OS, BacMam KCNH2, thallium flux FluxOr; hits give low values. activity change, % at 1.84 µM. 0.37% of 340,000 active;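 active means maximum activity change below -70%; inconclusive means maximum activity change between -70% and -50%; inactive means maximum activity change above -50%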
#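 U2OS cells transduced with wild-type KCNH2 virus are loaded with FluxOr dye for 45 min, and thallium flux is measured in kinetic reads before and after stimulation buffer. Rate constants are normalized to DMSO controls.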
# KAT2A inh: blocks human GCN5L2 histone acetyltransferase; 0.21% of 390,000 active; GCN5L2 HAT assay, ThioGlo1 CoA-SH fluorescence; Potency, µM (top dose mostly 58.9 µM), for the others: top-dose activity change, negative = inhibition, hits mostly inhibitors; Q92830; AID 504327; further: potency means the concentration at half of the fitted maximal effect
# Target sequence (Q92830 whole entry, looked up): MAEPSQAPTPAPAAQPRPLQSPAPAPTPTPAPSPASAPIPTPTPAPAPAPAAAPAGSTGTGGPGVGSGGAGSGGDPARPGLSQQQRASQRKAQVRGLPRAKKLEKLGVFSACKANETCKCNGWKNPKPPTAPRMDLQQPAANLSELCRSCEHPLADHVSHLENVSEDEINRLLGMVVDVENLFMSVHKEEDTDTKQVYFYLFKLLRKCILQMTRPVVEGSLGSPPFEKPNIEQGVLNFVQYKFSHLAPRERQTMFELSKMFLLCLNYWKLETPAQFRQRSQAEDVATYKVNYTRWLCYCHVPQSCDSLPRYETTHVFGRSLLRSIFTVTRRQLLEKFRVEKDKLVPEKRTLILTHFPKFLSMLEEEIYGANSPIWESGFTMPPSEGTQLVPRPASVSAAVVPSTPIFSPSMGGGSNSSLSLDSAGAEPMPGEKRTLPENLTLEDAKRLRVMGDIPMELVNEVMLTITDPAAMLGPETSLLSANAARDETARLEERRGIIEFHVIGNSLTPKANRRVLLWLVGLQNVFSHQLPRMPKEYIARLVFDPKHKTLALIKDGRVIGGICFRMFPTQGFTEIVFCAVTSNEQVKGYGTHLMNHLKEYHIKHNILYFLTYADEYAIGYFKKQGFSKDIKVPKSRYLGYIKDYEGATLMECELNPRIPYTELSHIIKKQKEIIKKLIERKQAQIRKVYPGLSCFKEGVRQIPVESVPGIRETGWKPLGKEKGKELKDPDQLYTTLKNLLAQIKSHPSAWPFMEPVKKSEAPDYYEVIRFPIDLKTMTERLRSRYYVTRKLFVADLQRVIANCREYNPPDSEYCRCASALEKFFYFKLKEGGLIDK
#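 Preincubate 20nM GCN5L2 with compound 15 min, RT → add 50uM ThioGlo1 + 75uM H3(1-25) + 70uM acetyl-CoA → read fluorescence 0 and 20 min. Primary qHTS; fluorescent artifacts likely.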
# Pin1 inhibitor: blocks the human prolyl isomerase Pin1. 0.009% of 390,000 active. Pin1 FP peptide displacement, HiFluor488, 10 min. Potency, µM (titrated, usually from 115 µM), for inactives: at the top dose activity, negative = inhibition, most hits filed as inhibitors. Q13526; active means well fitted inhibition curve with a large enough effect in the polarisation, with a control signal flat, not every such curve was filed as active; inconclusive means small, poorly fitted or top-dose-only effect, or effect the other way, or a change in a side signal; inactive means no such curve, though single readings can be large or run the other way; the % refers to the polarisation; further: potency means the concentration at half of the fitted maximal effect
# Tb PGK inh: blocks T. brucei phosphoglycerate kinase | PGK/GAPDH coupled, Kinase-Glo luminescence, 60 min | P07378 | 0.043% of 380,000 active | Potency, µM (series often up to 57.5 µM), without a hit: at the top dose activity change, negative = inhibition, actives largely listed as inhibitors; further: potency means the concentration at half of the fitted maximal effect; nearly all actives have a fitted effect of over 60% in size
#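 Recombinant glycosomal PGK reaction used 1,3-bisphosphoglycerate generated in-well by GAPDH (100nM final) in 100mM TEA pH 7.6, 5mM MgCl2, 0.01% Tween-20. After 60 minutes at room temperature, ATP was read by Kinase-Glo Plus luminescence end-point.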
# RGS4 inh: blocks human RGS4-accelerated GTP hydrolysis. 0.039% of 390,000 active. P49798. Potency, µM (titrated, usually from 114 µM), for the others: at the highest dose activity change, negative = inhibition, most hits filed as inhibitors. AID 504845. Transcreener GDP fluorescence polarization, RGS4-accelerated GTP hydrolysis; further: potency means the concentration at half of the fitted maximal effect; nearly all actives have a fitted effect of over 75% in size
#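 MLSMR compounds (23 nl, pin-transferred) preincubated 10 min at room temperature with a 500nM (2x) first reagent, then RGS4 at 900nM (2x) plus Transcreener GDP mix added; fluorescence polarization (620/688 nm) read before and after 90 min at 30 °C.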
# * hit, by the source's call; i = inactive; ? = inconclusive; nt = no result shown; ! = not confirmed by another sample; [ ] = another dose, or the depositor's remark. An excerpt weighted towards active compounds, which were near 1.2% of everything screened. Unless noted, the call rests on the fitted dose curve; in most records, active means well fitted curve in the direction sought with a large enough effect; inconclusive means small, poorly fitted or top-dose-only effect, or another doubt; inactive means no such curve, though single readings can be large; an effect the other way counts as inactive or inconclusive. On the % scale 0 is the no-effect control and ±100 the full control effect.
SMILES,KCNH2 3.1 inh,hERG WT inh,KAT2A inh,Pin1 inhibitor,Tb PGK inh,RGS4 inh
CCOC(=O)C1(CCOc2ccccc2)CCN(CCCn2cccn2)CC1,-88*,-38,-3%,0%,-1%,0%
O=C(NC(Cc1ccccc1)C(=O)O)/C(=C\c1ccc(Cl)cc1)NC(=O)c1ccccc1 (configuration not stated),-14,-92*,-4%,-1%,-6%,2%
Cc1cccc(NC(=S)Nc2cccc(C)n2)n1,-147*,13,13%,9%,8%,-1%[56.9 µM]
COc1ccc([N+](=O)[O-])cc1NC(=O)COC(C)=O,-123*,-25,-1%,0%,-8%,9%
Cc1cc(N/N=C/c2ccc(F)cc2)nc(NCc2ccccc2)n1,-100*,10,-8%,0%,-5%,-17%
COCCSc1ccccc1C(=O)N1CCCC1,11,-9,-1%,-3%,-1%,-13%
Nc1nc(SCC(=O)c2c(N)n(Cc3ccccc3)c(=O)[nH]c2=O)n[nH]1,-17,-105*,8%,-2%,-1%,-10%
Cc1ccc2nc(-c3ccccn3)oc2c1,22,-2,-5%,1%,-13%,5%
COC(=O)N1CCC2(CCN(Cc3nccs3)CC2)CC1,nt,nt,-6%,nt,nt,nt
Cc1cc(Nc2ccccc2)nc(NCc2ccccc2)n1,2,0,-6%,-8%,i,14%
C/C(=C\c1ccccc1)CN1CCN(c2ccccc2)CC1,-4,-23,1%,-8%,-10%,-27%
CN(CC1CCCN(CCc2ccc(Cl)cc2)C1)C(=O)c1ccco1 (configuration not stated),-79*,-37,nt,4%,-9%,10%
C[N+](C)(C)CC(O)CC(=O)O (configuration not stated),14,-295*,?,-2%,i,6%
CCOc1ccc(S(=O)(=O)NCCCN2CCOCC2)c2ccccc12,-27,-3,51%,4%,-1%,-6%
CN(C)c1ccc(/C=C2\SC(=S)N(Nc3ncc(C(F)(F)F)cc3Cl)C2=O)cc1,-73*,-133*,37%,?,-12%,14%
Cc1noc(C)c1S(=O)(=O)N(C)C[C@H]1Oc2c(NC(=O)Nc3ccccc3)cccc2C(=O)N([C@H](C)CO)C[C@@H]1C,10,-124*,-2%,-1%,1%,-6%
O=C1NC(=O)C(c2ccccc2[N+](=O)[O-])=C1Nc1ccc(O)c(Cl)c1,0,-8,?,-3%,-11%,12µM*!
CCOC(=O)c1sc2c(c1C)c(=O)n(Cc1ccccc1)c(=O)n2CCN(C)C,-109*,19,-2%,-9%,-7%,-5%
CC(C)(C)OC(=O)CNC(=O)c1nc[nH]c1C(=O)N1CCc2ccccc2C1,-71*,7,-6%,-1%,-4%,-10%
CCOc1ccc(NC(=O)CN2CCN(CC(=O)c3ccc(OCC)cc3)CC2)cc1,-49,18,1%,12%,i,?
O=C(NCCCN1CCN(CCCNC(=O)c2cccc([N+](=O)[O-])c2)CC1)c1cccc([N+](=O)[O-])c1,-81*,-41,0%,-3%,8%,4%
O=C(CN1CCN(CC(=O)Nc2ccc(OCc3ccccc3)cc2)CC1)Nc1ccc(F)cc1,-94*,-103*,nt,5%,6%,-4%
CCOC(=O)c1ccc(N2C(=O)c3n[nH]c(-c4cccs4)c3C2c2ccc(OC)cc2OC)cc1 (configuration not stated),nt,nt,-11%,9%,-4%,3%
O=C(O)COc1ccc2c(c1)O/C(=C\c1cccs1)C2=O,-10,-16,-10%,-1%,i,-34%
CCCCCCCCCCCCCCCCOC[C@H](COP(=O)([O-])OCC[N+](C)(C)C)OC(=O)CCCCCCCC(=O)O,nt,nt,16µM*,nt,nt,nt
SMILES,KCNH2 3.1 inh,hERG WT inh,KAT2A inh,Pin1 inhibitor,Tb PGK inh,RGS4 inh
CCN(C(=O)C(C)N1C(=O)/C(=C/c2ccco2)SC1=S)C1CCS(=O)(=O)C1 (configuration not stated),-14,-23,0%,?,-14%,?
CSc1nc(=S)c2[nH]c(=S)[nH]c2[nH]1,18,-5,3.2µM*,-21%,-8%,?
O=C1N(Cc2cccc(Cl)c2)C[C@@H]2C[C@@H](c3cccn3-c3ccccn3)N3CCC[C@@]123,-25,26,?,13%,i,12%
Clc1ccccc1-c1nc(NC2CCNCC2)c2ccccc2n1,nt,nt,28µM*,nt,nt,nt
N=c1c2c(-c3ccccc3)c(-c3ccccc3)n(Cc3ccco3)c2ncn1Cc1ccco1,-93*,?,-2%,2%,-1%,-15%
O=C(O)C(S)C(S)C(=O)O (configuration not stated),3,6,nt,nt,?,?
CCOc1ccc(OCC)c(NC(=O)c2cc(S(=O)(=O)N3CCCC3)cn2C)c1,nt,nt,-12%,21%,2%,-11%
COc1ccccc1OC[C@H](O)COC(N)=O,nt,nt,13%[21.4 µM],nt,nt,nt
O=S(=O)(Cc1ccccc1Cl)c1ncn[nH]1,-156*,-130*,-7%,4%,i,-2%
Cc1ccc(-n2ncc3c(=O)n(CC(=O)Nc4cccc(Cl)c4)cnc32)cc1C,-83*,6,-1%,7%,-6%,-19%
c1ccc(-c2csc(N3CCCCCC3)n2)cc1,-15,15,-14%,4%,-1%,-23%
Cc1ccc2c(c1)C(=O)N1[C@H]3c4cc(Cl)ccc4OC[C@@H]3[C@H](c3ccccc3)[C@]1(C)C(=O)N2,-83*,-7,-4%,13%,-2%,1%
O=C1/C(=C/C=C/c2ccco2)SC(=S)N1NS(=O)(=O)c1ccccc1,-6,-18,20µM*,?,?,-10%[11.4 µM]
CCc1ccc(CNC(=O)C(CC)n2nc(C)c3c(C)n(-c4ccccc4)nc3c2=O)cc1 (configuration not stated),nt,nt,-12%,4%,i,-3%
Cc1cccc(N2CCN(C(=O)c3ccc4c(c3)NC(=O)C(CSCc3cccc(F)c3)N4)CC2)c1C (configuration not stated),nt,nt,28µM*,nt,nt,nt
CCc1ccc(Nc2cc(C)nc3nc(Cc4ccc(Cl)cc4)nn23)cc1,nt,nt,-8%,13%,5%,33%
O=C(O)CCCC[C@H]1SC[C@H]2NC(=O)N[C@@H]21,nt,nt,3%[21.4 µM],nt,nt,nt
Cc1ccnc(NC(=O)c2cccc(S(=O)(=O)N3CCOCC3)c2)c1,0,-1,-5%,-2%,-9%,-24%
